The list is not random: actives were taken first. Their share in the collection is about 6.8%.
HCV NS3h FP: blocks HCV NS3 helicase binding to DNA; NS3h Cy5-dT15 DNA binding, fluorescence polarization; 16,000 tested, 1.6% active; inhibition, % at 100 µM;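 active means inhibition above the average over every tested compound plus 3 SD, cut at about 40% in these data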
Cy5 interf NS3h: Cy5 fluorescence interference, HCV helicase counter-screen. Cy5-dT15 DNA with NS3h; actives lie on both sides; signal over control mean, under 1 quenches. fluorescence interference ratio at 100 µM. AID 720488. 16,000 tested, 6% active;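 active means compound fluorescence over control fluorescence at most 0.8, a quencher, or at least a set upper limit, an enhancer; inactive means ratio between 0.8 and the set upper limit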
NS3h confirm: confirmation of hepatitis C virus NS3 helicase inhibitors; shares compounds with HCV NS3h FP; NS3h binding to Cy5-dT15 DNA, fluorescence polarization; inhibition, % at 100 µM; 240 tested, 20% active;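 active means percent inhibition of 50% or more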
SSB-DNA FP CB: E. coli SSB-DNA binding inhibition, NS3h counter-screen; 240 tested, 40% active; E. coli SSB binding Cy5-dT15, fluorescence polarization; shares compounds with HCV NS3h FP; inhibition, % at 100 µM;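 active means inhibition of at least 50%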;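 further: displacers lower Cy5 polarization so higher inhibition means more SSB displaced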
Target sequence (P0AGE0 whole entry, looked up): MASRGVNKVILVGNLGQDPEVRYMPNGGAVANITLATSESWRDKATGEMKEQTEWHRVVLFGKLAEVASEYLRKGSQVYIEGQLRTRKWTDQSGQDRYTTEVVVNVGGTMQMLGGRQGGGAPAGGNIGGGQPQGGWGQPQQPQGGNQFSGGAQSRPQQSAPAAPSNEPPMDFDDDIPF
Cy5 SSB fluor CB: enhances or quenches Cy5-DNA fluorescence with E. coli SSB. shares compounds with HCV NS3h FP. Cy5-dT15/E. coli SSB fluorescence interference; actives lie on both sides. fluorescence interference ratio at 100 µM. 240 tested, 8% active. AID 720487;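 active means fluorescence interference ratio at or above 1.2, signal boosting, or at or below 0.8, signal quenching; inactive means ratio between 0.8 and 1.2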
Cy5 fluor confirm: confirmation counter-screen for HCV NS3 helicase inhibitors: fluorescence interference; shares compounds with HCV NS3h FP; fluorescence interference ratio at 100 µM, hits read low; Cy5-dT15 DNA/NS3h fluorescence interference counterscreen; 240 tested, 44% active;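 active means fluorescence interference ratio at or below 0.8 quencher or at or above a set limitenhancer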
Numbers stand for hits; – = inactive; · = no result shown.

SMILES	HCV NS3h FP	Cy5 interf NS3h	NS3h confirm	SSB-DNA FP CB	Cy5 SSB fluor CB	Cy5 fluor confirm
Cc1cc(C)c(N2C(=O)NC(=O)/C(=C/c3ccc([N+](=O)[O-])o3)C2=O)c(C)c1	52.4	–	–	93.9	–	0.753
Cc1ccc(OCCOc2ccc(Br)cc2/C=C2/SC(=S)N(C)C2=O)cc1	–	–	·	·	·	·
COc1cccc(OCCOc2ccccc2/C=C2/SC(=S)NC2=O)c1	–	–	·	·	·	·
O=C(O)c1ccc(S(=O)(=O)c2ccc3c(c2)C(=O)N(c2ccc(Sc4ccc([N+](=O)[O-])cc4)cc2)C3=O)cc1	–	–	·	·	·	·
O=C(CCN1C(=O)/C(=C/c2ccc(F)cc2)SC1=S)Nc1ncc(Cc2ccc(Cl)cc2)s1	45.6	–	–	–	–	–
O=C(/C=C/c1ccc2c(c1)OCO2)Nc1ccncc1	–	–	·	·	·	·
CC(=O)Nc1ccc(C(=O)Nc2ncc([N+](=O)[O-])s2)cc1	–	–	·	·	·	·
CCOc1ccc2ccccc2c1C=C1C(=O)NC(=S)NC1=O	44	–	–	–	–	–
Cc1ccc(C)n1/N=C1/NC(=O)CS1	90	–	77	107	–	–
COc1ccc(-c2cc(-c3ccccc3)n[nH]2)c(O)c1	42.9	1.26	–	–	–	0.731
O=C1NC(=O)N(c2ccc(Cl)cc2)C(=O)/C1=C\c1cccc(O)c1	–	–	·	·	·	·
O=C1C=CC(=O)N1c1cccc(Cl)c1	54.9	–	–	–	–	–
CCOC(=O)c1cccc(N2C(=O)C=CC2=O)c1	55.0	–	–	–	–	–
Cn1c(-c2ccco2)nc2c3ccccc3ccc21	–	–	·	·	·	·
COc1ccc(N(CC(=O)Nc2ccc(Oc3ccccc3)cc2)S(C)(=O)=O)cc1Cl	–	–	·	·	·	·
O=C(CCCN1C(=O)/C(=C\c2cccc(Br)c2)SC1=S)Nc1ccc(C(=O)O)cc1	–	–	–	–	–	–
COc1cc(OC)c(OC)cc1/C=C1/C(=O)NC(=O)N(c2ccccc2)C1=O	43.5	1.21	–	–	–	–
COC(=O)c1ccc(-c2ccc(/C=C3/SC(=S)N(C)C3=O)o2)cc1	–	–	·	·	·	·
CCCCOc1ccc(-c2nc(C3CCCCC3)no2)cc1	–	–	·	·	·	·
Cc1ccc(N2C(=O)NC(=O)/C(=C\c3ccsc3)C2=O)cc1	55.4	1.23	–	–	–	0.736
COc1cc(/C=C2/SC(=S)NC2=O)ccc1OC(=O)c1ccc([N+](=O)[O-])cc1	–	–	·	·	·	·
CC1(C)CC(=O)C(C=NC(N)=O)=C(O)C1	–	–	·	·	·	·
Cc1ccc(-n2ccc(N)c(C#N)c2=O)cc1	–	–	·	·	·	·
Cc1cc(C)cc(N2C(=O)NC(=O)/C(=C\c3ccc(O)c(Br)c3)C2=O)c1	–	–	–	–	–	0.75
CN(Cc1ccccc1)C(=O)c1cc2nc(-c3ccccc3)cc(-c3ccccc3)n2n1	–	–	·	·	·	·
SMILES	HCV NS3h FP	Cy5 interf NS3h	NS3h confirm	SSB-DNA FP CB	Cy5 SSB fluor CB	Cy5 fluor confirm
CCCCP(=O)(CCCC)CCP(=O)(CCCC)CCCC	–	–	·	·	·	·
COCCCNC(=O)CN(c1ccc(C)cc1)S(=O)(=O)c1ccc(SC)cc1	–	–	·	·	·	·
COc1ccccc1/C=C1/SC(=O)N(CNc2cccc(Cl)c2)C1=O	–	–	·	·	·	·
CC(=O)Oc1cccc(N2C(=O)c3ccc(C(=O)c4ccc5c(c4)C(=O)N(c4cccc(OC(C)=O)c4)C5=O)cc3C2=O)c1	40.7	–	–	–	–	–
O=C1NC(=O)N(c2ccc(Cl)cc2)C(=O)/C1=C/c1ccc(O)c(Cl)c1	74	–	–	–	–	–
CC(=O)Oc1ccc(-c2cccc(C(=O)Nc3ccccc3Cl)c2)cc1	–	–	·	·	·	·
O=C(Nc1nc(-c2ccc(Cl)cc2)cs1)c1cccs1	–	–	–	–	–	0.77
O=C1CSC(=Nc2ccc(O)cc2)N1	–	–	·	·	·	·
COCCN1C(=O)/C(=C\c2ccc(-c3cccc([N+](=O)[O-])c3)o2)SC1=S	–	–	·	·	·	·
CNc1nc(Nc2ccc([N+](=O)[O-])cc2)nc(OCC(F)(F)C(F)F)n1	–	–	·	·	·	·
O=C(NC(=S)Nc1ccc(Br)cn1)c1ccc(Cl)cc1	–	–	·	·	·	·
CC(=O)Nc1ccc(-c2nc3ccc(-c4ccc5nc(-c6ccc(NC(C)=O)cc6)oc(=O)c5c4)cc3c(=O)o2)cc1	56	–	–	–	–	–
COc1ccccc1N1C(=O)NC(=O)/C(=C\c2ccc(O)c(O)c2)C1=O	44	–	–	–	–	–
Cc1ccccc1/C=C(/C#N)c1nc(-c2cc3ccccc3oc2=O)cs1	–	–	·	·	·	·
CCN(CC)c1ccc(-n2c(O)c(C=C3C=Nc4ccccc43)sc2=S)cc1	–	–	·	·	·	·
O=C1/C(=C\c2ccc(-c3cccc(Cl)c3)o2)SC(=S)N1CCS(=O)(=O)O	84	–	–	98	–	–
O=C(Nc1ccc(Cl)cn1)c1ccc(-c2ccc([N+](=O)[O-])cc2)o1	–	–	·	·	·	·
O=C1C=CC(=O)N1c1ccccc1N1C(=O)C=CC1=O	81	–	63	–	–	–
COc1ccc(-c2c(-c3ccc(Cl)cc3)nn(-c3ccccc3)c2N)cc1OC	–	–	·	·	·	·
O=C(Nc1cccnc1)N1CCOCC1	–	–	·	·	·	·
CCCOc1cccc(C(=O)Nc2cc(C(=O)OC)cc(C(=O)OC)c2)c1	–	–	·	·	·	·
Cc1cccc(N2C(=O)NC(=O)/C(=C\c3cc(Br)c(O)c([N+](=O)[O-])c3)C2=O)c1	–	–	–	62	–	0.75
COc1cc(/C=C2\C(=O)NC(=O)N(c3cc(C)cc(C)c3)C2=O)cc(OC)c1O	–	–	·	·	·	·
O=C(O)c1ccc(NC(=O)c2ccc3c(c2)C(=O)N(c2ccc(C(=O)O)cc2)C3=O)cc1	–	–	·	·	·	·
COC(=O)c1ccccc1-c1ccc(/C=C2\C(=O)NN(c3ccccc3)C2=O)o1	–	–	·	·	·	·
SMILES	HCV NS3h FP	Cy5 interf NS3h	NS3h confirm	SSB-DNA FP CB	Cy5 SSB fluor CB	Cy5 fluor confirm
CC(=O)N1CCN(c2ccc(NC(=O)COc3ccccc3C)cc2)CC1	–	–	·	·	·	·
O=C1NC(=S)N(c2ccccc2)C(=O)/C1=C/c1ccc(-c2cccc(Cl)c2Cl)o1	–	–	·	·	·	·
O=C(COc1ccccc1)N1N=C(c2ccc(Cl)cc2)CC1(O)C(F)(F)F (centres undefined)	–	–	·	·	·	·
C=CCOc1c(Br)cc(/C=C2\C(=O)NC(=O)N(c3ccc(Cl)cc3)C2=O)cc1OC	–	–	·	·	·	·
Cc1cc(/C=C2\C(=O)NC(=S)N(c3ccccc3)C2=O)c(C)n1-c1ccccc1	–	–	·	·	·	·
COC(=O)c1ccc(NC(=S)NC(=O)c2ccc(F)cc2)cc1	–	–	·	·	·	·
Cc1cc([N+](=O)[O-])ccc1-c1ccc(/C=C2/C(=O)NC(=S)N(c3ccc(Cl)cc3)C2=O)o1	–	–	·	·	·	·
CC(=O)Oc1ccc(N2C(=O)c3ccc(C(=O)c4cccc([N+](=O)[O-])c4)cc3C2=O)cc1	–	–	·	·	·	·
CCOc1ccccc1NC(=O)c1cc(C(=O)O)ccc1C(=O)O	–	–	·	·	·	·
CC1CCCN(C(=O)c2ccc(Cl)cc2)C1 (centres undefined)	–	–	·	·	·	·
